Test results: PubChem BioAssay
Measured potencies and affinities stand elsewhere. Results filed as inconclusive are left out. Active and inactive are the calls of the source. Unless noted, how the calls were made is not given here.

Legend:
[1] = cytotoxicity in PAX8-dependent RMG-1 cells, dose response, cell-based, cherry-pick (AID 687029;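 active means signal drop whose fitted half-maximal concentration is at most twice the top valid dose, in every test run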;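 further: cells exposed to compound for 96 hours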)
[2] = cytotoxicity in IOSE-T80 ovarian epithelial cells, dose response, selectivity assay for PAX8 inhibitor project, cell-based, cherry-pick (AID 687032;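 active means fitted half-maximal concentration for viability loss no higher than twice the top valid dose, in every repeat run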;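 further: cells exposed to compound for 96 h before reading; 0% = neutral control wells and -100% = 2 µM mitoxantrone kill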)
[3] = inhibitors of CMV-promoter luciferase reporter, dose response, counter-screen for Pax8 inhibitor project, cell-based, HEK293, luminescence, dry powder (AID 743020;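 active means signal-lowering compounds whose fitted half-maximal concentration is at or below twice the top tested dose in every run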;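 further: HEK293 cells stably expressing the CMV luciferase reporter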)
[4] = non-specific cell cytotoxicity, dose response, cytotoxicity control for PAX8 inhibitor project, plate reader, dry powder samples (AID 743021)
[5] = IGROV1 ovarian cancer cell cytotoxicity, dose response, PAX8 inhibitor project, plate reader, dry powder samples (AID 743043);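 further: more negative means fewer viable cells or more cytotoxicity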
[6] = NIH:OVCAR-3 ovarian cancer cell cytotoxicity, dose response, PAX8 inhibitor project, plate reader, dry powder samples (AID 743044); conditions: max activity: at 35 µM, hits give low values unless noted
[7] = IOSE-T80 ovarian epithelial cell cytotoxicity, dose response, cytotoxicity control for PAX8 inhibitor project, plate reader, dry powder samples (AID 743045);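 further: 0% = neutral control median and -100% = positive control median; more negative values mean more cell killing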
[8] = A2780 ovarian cancer cell cytotoxicity, dose response, cytotoxicity control, plate reader, dry powder samples (AID 743046);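 further: 0% = neutral control wells and -100% = cytotoxic reference compound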
[9] = cytotoxicity in OVCAR8 ovarian cancer cells, dose response, PAX8 project, cell-based, plate reader, dry powder samples (AID 743197)

Measured: max activity

Cc1ccc(S(=O)(=O)Nc2ccc3c(c2)CC(=O)N([C@H](C)CO)C[C@H](C)[C@@H](CN(C)Cc2ccc(Cl)c(Cl)c2)O3)cc1
inactive: [1] | [2] | [3] | [4] | [5] | [6] 29.2% [at 0.26 µM, hits give low values] | [7] | [8] | [9]

C[C@@H]1CCCCO[C@@H](CN(C)C(=O)NC2CCCCC2)[C@H](C)CN([C@@H](C)CO)C(=O)c2cc(NC(=O)Nc3ccc(C(F)(F)F)cc3)ccc2O1
inactive: [1] | [2] | [3] | [4] | [5] | [7]

C[C@H](CO)N1C[C@H](C)[C@H](CN(C)Cc2ccc(Cl)c(Cl)c2)OCCCC[C@H](C)Oc2ccc(NC(=O)Nc3ccccc3)cc2C1=O
inactive: [1] | [2] | [3] | [4] | [5] | [6] -25.9% [at 0.26 µM, hits give low values] | [7] | [9]

COc1cccc(S(=O)(=O)N2CC[C@@H]3[C@H](CO)Nc4ccc(C5=CCCCC5)cc4[C@@H]32)c1
inactive: [1] | [2] | [3] | [4] | [5] | [6] 12.1% [at 0.5 µM, hits give low values] | [7] | [9]
